Data from the supplement of paper PMC11634586.

What follows are compounds tested on NCI-H1688 (assay: inhibition of cell viability relative to untreated control (fraction); higher = stronger growth inhibition, active = 0.5 or more). Conditions: 30 µM; 24 h.
In short: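 Compounds from a natural compound library (TargetMol) were tested at 30 µM on NCI-H1688 small cell lung cancer cells for 24 h at 37°C under 5% CO2. Cell Counting Kit-8 absorbance at 450 nm, read in triplicate, gave the viability. The values express inhibition of cell viability as a fraction relative to untreated cells.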

Row | Structure (SMILES) | inhibition of cell viability
1 | CN[C@@H](C)[C@H]1[C@H](O)C[C@@]2(C)[C@@H]3CC[C@H]4C(C)(C)[C@@H](NC)CC[C@@]45C[C@@]35CC[C@]12C [Cyclovirobuxin D] | -0.0295 (inactive)
2 | OCc1ccc(O[C@@H]2O[C@H](CO)[C@@H](O)[C@H](O)[C@H]2O)cc1 [Gastrodin] | -0.283 (inactive)
3 | CC(C)=CCC[C@](C)(O[C@@H]1O[C@H](CO)[C@@H](O)[C@H](O)[C@H]1O)[C@H]1CC[C@]2(C)[C@@H]1[C@H](O)C[C@@H]1[C@@]3(C)CC[C@H](O)C(C)(C)[C@@H]3[C@@H](O[C@@H]3O[C@H](CO)[C@@H](O)[C@H](O)[C@H]3O)C[C@]12C [Ginsenoside Rg1] | -0.0362 (inactive)
4 | O=c1ccc2ccc(O)c(O)c2o1 [Daphnetin] | -0.0337 (inactive)
5 | COc1ccccc1O [Guaiacol] | -0.0875 (inactive)
6 | CC1(C)CC[C@]2(C(=O)O)[C@H](O)C[C@]3(C)C(=CC[C@@H]4[C@@]5(C)CC[C@H](O)[C@@](C)(C=O)[C@@H]5CC[C@]43C)[C@@H]2C1 [Quillaic Acid] | 0.0942 (inactive)
7 | CC[C@H](C)[C@H](N)C(=O)O [isoleucine] | -0.178 (inactive)
8 | O=P(O)(O)O[C@H]1[C@H](OP(=O)(O)O)[C@@H](OP(=O)(O)O)[C@H](OP(=O)(O)O)[C@@H](OP(=O)(O)O)[C@H]1OP(=O)(O)O [Phytic acid] | -0.0495 (inactive)
9 | O=C(O)c1cc(=O)[nH]c(=O)[nH]1 [Orotic acid] | -0.0262 (inactive)
